# Reference: PubChem BioAssay (Tox21)
# Inconclusive results are not listed. Unmarked numbers belong to inactive results. Active and inactive are the calls of the source. Calls come from the whole dose curve; as a rule, active = well fitted cell-killing curve with a large enough effect in the repeat runs; inconclusive = weak or mixed curves, or effect the other way; inactive = flat fitted curve, though single readings scatter.
# Experiment: qHTS RealTime-Glo MT Cell Viability Assay in HepG2 cells - 40 hour (AID 1224870); note: nearly all actives have a fitted effect of over 50% in size
# Settings: RealTime-Glo luminescence; series mostly up to 76.8 µM
# From the text: National Center for Advancing Translational Sciences [NCATS]
# NIH Chemical Genomics Center [NCGC]
# U.S. Environmental Protection Agency [EPA]
# National Institutes of Environmental Health Sciences [NIEHS]
# National Toxicology Program [NTP]
# U.S. Food and Drug Administration [FDA]
# Measure of cell viability is critical in the cell-base assay. Analysis of cell viability is necessary for the characterization of cell responses to cytotoxic drugs and environmental stress. A RealTime-Glo MT Cell Viability Assay to monitor cell viability in real time of continues cell culture during 40 hours of compound treatment was used to screen Tox21 10K library compounds in HepG2 cells. The RealTime-Glo MT Cell Viability Assay is a nonlytic, homogeneous, bioluminescent method to measure cell viability in real time using a simple, plate-based method. The assay involves adding NanoLuc luciferase and a cell-permeant prosubstrate to cells in culture. Viable cells reduce the proprietary prosubstrate to generate a substrate for NanoLuc luciferase. This substrate diffuses from cells into the surrounding culture medium, where it is rapidly used by the NanoLuc Enzyme to produce a luminescent signal. The signal correlates with the number of viable cells, making the assay well suited for cytotoxicity studies.
# Tox21 Assay Protocol Summary:
# The mixture of HepG2 cell suspension and reagents were dispensed at 600cells/6 ul/well in 1536-well tissue culture treated black solid bottom plates using a Multidrop dispenser. After the assay plates were incubated at a 37 C/5% CO2 incubator for 5 hours, 23 nL of compounds dissolved in DMSO, positive and negative controls was transferred to the assay plate by a pintool work station. The plates were incubated at 37 C for 40 hours. The luminescence intensity were measured at 0h, 8h, 16h, 24h, 32h and 40h time points using ViewLux plate reader during compound treatment.
# % is set by controls: 0 for no effect and ±100 for the full control effect.
SMILES,outcome,"activity change, negative = cytotoxic"
CC(C)CCO,inactive,
Cc1nc2n(c(=O)c1CCN1CCC(C(=O)c3ccc(F)cc3)CC1)CCS2,inactive,
NC(Cc1c[nH]c2ccccc12)C(=O)O (stereo not given),inactive,
C/C=C(\C)C(=O)OCC/C=C\CC,inactive,
c1ccc(CNc2ncnc3nc[nH]c23)cc1,inactive,
CC1=CC[C@H](CC=O)C1(C)C,inactive,
C=COCCOCCOC=C,inactive,
Nc1cc(Cl)cc(S(=O)(=O)O)c1O,inactive,
Cc1ccc(S(=O)(=O)NC(=O)NC2CCCCCCC2)cc1,inactive,
Nc1nc(=O)n([C@@H]2O[C@H](CO)[C@@H](O)[C@@H]2F)cc1I,inactive,
CCc1nccnc1C,inactive,
CN=C(NC#N)NCCSCc1csc(N=C(N)N)n1,inactive,
C[C@H]1O[C@H](O[C@H]2[C@H](O)[C@@H](O)[C@@H](O[C@H]3[C@H](O)[C@@H](O)[C@H](O)O[C@@H]3CO)O[C@@H]2CO)[C@H](O)[C@@H](O)[C@@H]1N[C@H]1C=C(CO)[C@@H](O)[C@H](O)[C@H]1O,inactive,
CNCc1ccccc1,inactive,
Nc1ccc(S(=O)(=O)Nc2ccccn2)cc1,inactive,
CO[Si](CCCS)(OC)OC,inactive,
C[C@H](CCC(=O)NCC(=O)O)[C@H]1CC[C@H]2[C@@H]3[C@H](O)C[C@@H]4C[C@H](O)CC[C@]4(C)[C@H]3C[C@H](O)[C@]12C,inactive,
COc1cc2c3cc1Oc1cc(ccc1O)C[C@@H]1c4c(cc(OC)c(O)c4Oc4ccc(cc4)C[C@@H]3N(C)CC2)CC[N+]1(C)C,inactive,
CCOC(=O)OCC/C(SC(=O)OCC)=C(\C)N(C=O)Cc1cnc(C)nc1N,inactive,
CC(C)COC(=O)CC(C(=O)OCC(C)C)S(=O)(=O)O (stereo not given),inactive,

SMILES,outcome,"activity change, negative = cytotoxic"
CCCCC/C=C/CC(=O)OC,inactive,
O=C(O)c1c(Cl)ccc(Cl)c1Cl,inactive,
NC(=O)NNC(N)=O,inactive,
N#CCCOCCOCCC#N,inactive,
C[CH2][Ge]([Cl])([CH2]C)[CH2]C,inactive,
CCC1Nc2cc(Cl)c(S(N)(=O)=O)cc2S(=O)(=O)N1 (stereo not given),inactive,
CC1CCC(C(C)(C)S)C(=O)C1 (stereo not given),inactive,
Cc1cc(O)c2c(c1)C(=O)c1cccc(O)c1C2=O,inactive,
CCOC(=O)C(=O)c1csc(NC=O)n1,inactive,
COc1ccc(N=Nc2cc(C)c(N=Nc3ccc(S(=O)(=O)O)cc3)cc2OC)cc1,inactive,
CCOC(=O)CC(CC(=O)OCC)(OC(C)=O)C(=O)OCC,inactive,
COc1cccc2sc(N)nc12,inactive,
CCOC(=O)CC#N,inactive,
BrC/C=C/CBr,,-1.8% [at 15.8 µM]
O=C(Nc1cccc(C2=NCCN2)c1)Nc1cccc(C2=NCCN2)c1,,2.87% [at 15.8 µM]
CCCCCCCCCCCCCCCCCCN(C)C,inactive,
CC(C)C(=O)c1ccccc1,inactive,
CC(=O)OCC(=O)[C@@]1(O)[C@H](OC(C)=O)C[C@H]2[C@@H]3CCC4=CC(=O)C=C[C@]4(C)[C@@]3(F)[C@@H](O)C[C@@]21C,inactive,
O=CO,,17.5% [at 6.97 µM]
C[Si]1(C)N[Si](C)(C)N[Si](C)(C)N1,inactive,
